Data on seven compounds can be found in PubChem BioAssay.

For orientation: inhibition means the relative decrease from the control value, in per cent. As a reminder, the viability is a read-out of living cells in per cent, often relative to untreated cells.

The target of experiment [1] is 6-phosphogluconate dehydrogenase, decarboxylating (Homo sapiens) (UniProt P52209). Briefly: inhibition of human phosphogluconate dehydrogenase – biochemical, recombinant enzyme, NADPH absorbance, primary screen (AID 1159550;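 active means at least 20% inhibition of 6-phosphogluconate dehydrogenase activity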). The following applies: recombinant 6PGD, NADPH absorbance 341 nm; at 10 µM; stronger effect = higher value.
Sequence of 6-phosphogluconate dehydrogenase, decarboxylating (Homo sapiens) (P52209 whole entry, looked up): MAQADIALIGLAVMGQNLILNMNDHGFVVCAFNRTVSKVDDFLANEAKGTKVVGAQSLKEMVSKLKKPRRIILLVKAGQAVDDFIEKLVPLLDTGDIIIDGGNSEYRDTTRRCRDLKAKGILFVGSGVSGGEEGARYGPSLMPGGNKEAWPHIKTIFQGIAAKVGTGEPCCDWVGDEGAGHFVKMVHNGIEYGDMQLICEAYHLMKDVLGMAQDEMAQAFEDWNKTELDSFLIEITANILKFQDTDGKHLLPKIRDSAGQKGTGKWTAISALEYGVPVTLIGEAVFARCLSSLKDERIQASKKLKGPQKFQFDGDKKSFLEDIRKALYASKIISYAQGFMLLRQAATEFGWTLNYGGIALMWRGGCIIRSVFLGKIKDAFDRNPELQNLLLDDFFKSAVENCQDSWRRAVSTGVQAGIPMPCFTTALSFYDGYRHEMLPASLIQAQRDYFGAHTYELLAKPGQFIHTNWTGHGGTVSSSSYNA
Experiment [2] in a line: viability loss in pontine glioma line – cell-based, JHH-DIPG-1, MIPE4.0, CellTiter-Glo, qHTS, dose response (AID 1347062; cut-off not given, nearly all actives have AC50 up to about 27 µM). As to conditions: JHH-DIPG-1 viability, CellTiter-Glo ATP luminescence. In general terms: Cellular ATP, detected with luciferase, serves as a proxy for viable cell number.
Experiment [3] can be described thus: viability loss in pontine glioma line – cell-based, SU-DIPG-IV, MIPE4.0, CellTiter-Glo, qHTS, dose response (AID 1347063; cut-off not given, nearly all actives have AC50 up to about 30 µM;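 further: compound exposure lasted 48 hours before the viability readout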). As to conditions: CellTiter-Glo ATP luminescence.
Experiment [4] is described as follows: viability loss with induced miR-34 in A549 – imaging, A549 dox-inducible miR-34, nuclei and caspase counts, primary screen (AID 1347080). The following applies: A549 miR-34 inducible, Hoechst nuclei count, 48 h.
The nature of experiment [5]: MELAS cybrid and Rieske KO viability enhancers – cell-based, MELAS cybrids, Rieske KO mouse fibroblasts, CellTiter-Glo, primary screen (AID 1508586;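 active means mean z-score across replicates of 1.96 or higher in either the MELAS or the Rieske mutant cell line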;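 further: z relative to plate mean and SD of compound and empty wells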). As to conditions: low glucose.
Experiment [6] addresses Mitogen-activated protein kinase 7 (Homo sapiens) (UniProt Q13164). Description: Gal4-ERK5 driven luciferase induction – cell-based, HTS, primary screen (AID 1508626;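 active means luciferase signal above three times the same-plate solvent-only control wells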;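 further: luciferase driven by Gal4-ERK5 fusion binding five Gal4 sites before minimal TATA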). As to conditions: HeLa Gal4-ERK5 transactivation, 18 h, at 5 µM, stronger effect = higher value.
For experiment [7], the target named is ATP-dependent translocase ABCB1 (Homo sapiens) (UniProt P08183). Description: P-glycoprotein substrate transport blockade – cell-based (AID 377; in the data active means fluorescence slope change above about 50%). As to conditions: MDR1-expressing cells, fluorescent substrate accumulation slope; stronger effect = higher value; concentration not given here.
Sequence of ATP-dependent translocase ABCB1 (Homo sapiens) (P08183 whole entry, looked up): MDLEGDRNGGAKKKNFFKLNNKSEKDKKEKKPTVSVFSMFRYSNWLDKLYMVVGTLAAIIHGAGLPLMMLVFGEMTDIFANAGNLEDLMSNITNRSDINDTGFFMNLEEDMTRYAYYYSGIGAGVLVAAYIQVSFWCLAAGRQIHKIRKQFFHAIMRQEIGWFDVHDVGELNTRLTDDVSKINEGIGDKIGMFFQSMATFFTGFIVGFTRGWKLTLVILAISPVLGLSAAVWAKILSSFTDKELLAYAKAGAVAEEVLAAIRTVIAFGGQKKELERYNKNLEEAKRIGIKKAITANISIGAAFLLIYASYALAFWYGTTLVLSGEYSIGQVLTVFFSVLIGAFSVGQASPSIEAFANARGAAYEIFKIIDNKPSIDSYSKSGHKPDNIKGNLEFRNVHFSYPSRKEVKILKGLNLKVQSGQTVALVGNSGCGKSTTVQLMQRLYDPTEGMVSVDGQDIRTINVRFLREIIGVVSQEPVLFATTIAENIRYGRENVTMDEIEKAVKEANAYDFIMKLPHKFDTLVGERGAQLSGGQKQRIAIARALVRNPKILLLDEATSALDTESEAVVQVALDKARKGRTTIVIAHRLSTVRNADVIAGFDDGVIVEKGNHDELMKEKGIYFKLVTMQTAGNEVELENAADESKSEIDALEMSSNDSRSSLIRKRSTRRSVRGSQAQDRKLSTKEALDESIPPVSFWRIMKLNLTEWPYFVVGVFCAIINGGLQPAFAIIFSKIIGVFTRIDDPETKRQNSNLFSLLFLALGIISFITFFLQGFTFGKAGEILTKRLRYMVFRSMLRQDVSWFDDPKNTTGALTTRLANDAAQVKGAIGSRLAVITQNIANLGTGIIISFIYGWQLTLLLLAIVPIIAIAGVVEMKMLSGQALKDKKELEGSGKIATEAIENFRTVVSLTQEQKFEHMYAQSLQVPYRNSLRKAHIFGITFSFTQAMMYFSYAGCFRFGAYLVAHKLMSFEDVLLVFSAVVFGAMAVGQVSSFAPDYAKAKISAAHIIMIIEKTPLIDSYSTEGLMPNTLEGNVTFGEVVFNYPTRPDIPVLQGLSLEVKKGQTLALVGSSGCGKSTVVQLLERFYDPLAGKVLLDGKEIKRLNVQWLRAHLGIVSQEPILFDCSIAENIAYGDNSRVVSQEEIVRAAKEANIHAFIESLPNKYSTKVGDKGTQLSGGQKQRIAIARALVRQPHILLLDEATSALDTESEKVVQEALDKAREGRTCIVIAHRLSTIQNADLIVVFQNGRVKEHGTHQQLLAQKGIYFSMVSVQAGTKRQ
A short description of experiment [8]: compounds altering viability of human ES cells (AID 493140; call rule not given here;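 further: cells exposed to compounds for four days before counting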). The following applies: human embryonic stem cell survival screen; stronger effect = higher value.
Experiment [9] can be described thus: P. berghei load reduction in hepatocytes – cell-based, HepG2, luciferase luminescence, HepG2 viability, primary screen (AID 624349; in the data active means parasite load remaining mostly below about 12%, no sharp cut-off; inactive means mostly above about 10%;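 further: 100% = mean of DMSO negative control wells on the same plate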). As to conditions: P. berghei liver stage in HepG2, luciferase luminescence, concentration not given here; parasite load remaining: stronger effect = lower value; viability: measured here: HepG2 viability without parasites.
Experiment [10] concerns the target NAD(+) hydrolase SARM1 (Homo sapiens) (UniProt Q6SZW1). Description: blocking NAD cleavage by SARM1 SAM-TIR – cell lysate, NAD-Glo luminescence (AID 1508614;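 active means compound whose remaining NAD level is above about 45 nM, limit read from the data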). As to conditions: SAM-TIR HEK293T lysate NADase, at 1 µM, stronger effect = higher value.
A short description of experiment [11]: galactose survival enhancers in mitochondrial complex I cybrids – cell-based, galactose medium, ATP luminescence, primary screen (AID 1645843;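 active means z-score of at least 1.8 in each of two replicates, scored against plate mean and spread of sample wells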;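 further: positive z means more ATP and so rescue of galactose-driven cybrid death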). As to conditions: complex I mutant cybrid cells, 72 h, stronger effect = higher value.
Experiment [12] can be described thus: blockers of polyQ-driven CASP3 activation – cell-based (AID 1583). The following applies: polyglutamine-induced caspase-3 activation, cell assay; stronger effect = higher value;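 tested at 10 µM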.
A short description of experiment [13]: yeast 75Q aggregation reduction – 75Q-TubU reporter (AID 1593). As to conditions: Yeast 75Q polyglutamine aggregation reporter.
Experiment [14] is described as follows: restoration of touch response, mutant HTT neurons – whole organism, C. elegans mechanosensory neurons, N-terminal huntingtin (AID 1599). The following applies: C. elegans polyQ-huntingtin mechanosensory neurons, stronger effect = higher value.
The nature of experiment [15]: blockers of cytochrome c efflux from mitochondria – biochemical, purified mitochondria (AID 1603).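 Further: mouse liver mitochondria challenged with calcium chloride; signal normalized to the plate average as 100%.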 As to conditions: stronger effect = lower value.
Experiment [16] can be described thus: polyglutamine aggregate formation blockers (AID 1604). The following applies: polyglutamine-induced protein aggregation inhibition assay; stronger effect = higher value; tested at 2.5 µM.
Experiment [17] is described as follows: glutamate transport activators, MN-1 cells, MN-1 cell line (AID 1612).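 Further: tested at 1 µM final; 0% = mean of DMSO vehicle wells on each plate; positive means more glutamate uptake than control and negative means less.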 As to conditions: MN-1 motor neuron cells, stronger effect = higher value.
Experiment [18] can be described thus: GFP-Q80 aggregate reduction, neuronal-like cells, cell-based, NGF-treated PC12, GFPQ80 (AID 1614).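 Further: lower means fewer inclusions and 0 means no inclusions at all.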 As to conditions: PC12 NGF-treated GFP-polyQ80 inclusion reduction.
Experiment [19] can be described thus: 75Q-TubH aggregate inhibition, S. cerevisiae, yeast (AID 1616). The following applies: S. cerevisiae 75Q-TubH polyglutamine aggregation suppression; stronger effect = higher value.
Experiment [20] is described as follows: compounds altering circadian rhythm period length – cell-based, LOPAC library, luminescence reporter (AID 2774; call rule not given here;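 further: values are relative to mean of DMSO wells on each plate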). The following applies: circadian reporter cells, at 7 µM, actives lie on both sides.
For experiment [21], the system named is Hepatitis C virus NS3 helicase. Description: blockers of NS3h binding to ssDNA – biochemical, fluorescence polarization, LOPAC1280 library, primary screen (AID 687035; in the data active means inhibition above about 37%). The following applies: Purified HCV NS3 helicase, Cy5-dT15 ssDNA binding fluorescence polarization; stronger effect = higher value; concentration not given here.
Experiment [22] is described as follows: compounds altering Cy5-DNA-NS3h complex signal – biochemical, LOPAC1280, artefact control for HCV NS3 helicase inhibitor project (AID 687037; call rule not given here). The following applies: Cy5-DNA-NS3h complex fluorescence interference counterscreen. In general terms: Counterscreens check selectivity or assay interference.
Experiment [23] is described as follows: blockers of cellular phospholipid synthesis – cell-based, LOPAC library, screen 4, primary screen (AID 1347384; call rule not given here). As to conditions: animal cells, phospholipid biosynthesis inhibition screen; at 10 µM.
[24] abbreviates: stronger effect = lower value, cell number ratio, induced over uninduced.
Where [25] appears, read: measured here: relative caspase fold change +Dox/-Dox.
The mark [26] stands for this setting: measured here: total cells with miR-34 induction, stronger effect = lower value.
[27] abbreviates: measured here: total cells without miR-34 induction.
[28] abbreviates: MELAS cybrid survival, CellTiter-Glo 48 h, stronger effect = higher value.
The mark [29] stands for this setting: Rieske KO mouse fibroblast survival, CellTiter-Glo 72 h.

Where “and” joins values, the source holds several entries; their conditions need not be identical. Equal entries are not always repeated. Results filed as inconclusive are left out. For part of these data: Potency and affinity values are given separately. Calls of active or inactive are those of the source.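 How the source made its calls, unless noted: active means compounds whose cell count with miR-34 switched on is under 0.7 times the count with it off; inactive means the rest.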

Sequence of NAD(+) hydrolase SARM1 (Homo sapiens) (Q6SZW1 whole entry, looked up): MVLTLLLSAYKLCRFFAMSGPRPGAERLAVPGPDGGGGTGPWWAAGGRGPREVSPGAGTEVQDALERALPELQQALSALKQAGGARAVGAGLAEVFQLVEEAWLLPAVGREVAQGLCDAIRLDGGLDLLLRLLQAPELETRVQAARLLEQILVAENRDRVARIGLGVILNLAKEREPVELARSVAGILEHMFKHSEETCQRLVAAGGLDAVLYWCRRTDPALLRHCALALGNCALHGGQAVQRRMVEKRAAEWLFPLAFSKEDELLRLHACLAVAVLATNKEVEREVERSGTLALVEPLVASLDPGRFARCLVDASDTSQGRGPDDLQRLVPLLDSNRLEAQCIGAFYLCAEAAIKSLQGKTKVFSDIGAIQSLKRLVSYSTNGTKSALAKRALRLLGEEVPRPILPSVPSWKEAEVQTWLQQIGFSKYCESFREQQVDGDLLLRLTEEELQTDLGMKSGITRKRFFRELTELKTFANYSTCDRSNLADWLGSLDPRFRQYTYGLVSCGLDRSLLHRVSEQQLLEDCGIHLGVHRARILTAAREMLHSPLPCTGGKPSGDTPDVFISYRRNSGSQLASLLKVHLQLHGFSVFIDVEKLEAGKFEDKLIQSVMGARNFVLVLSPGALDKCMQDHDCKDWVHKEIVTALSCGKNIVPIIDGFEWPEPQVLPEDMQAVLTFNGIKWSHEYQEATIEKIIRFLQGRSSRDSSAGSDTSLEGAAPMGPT
Sequence of Mitogen-activated protein kinase 7 (Homo sapiens) (Q13164 whole entry, looked up, the tested form may be a part): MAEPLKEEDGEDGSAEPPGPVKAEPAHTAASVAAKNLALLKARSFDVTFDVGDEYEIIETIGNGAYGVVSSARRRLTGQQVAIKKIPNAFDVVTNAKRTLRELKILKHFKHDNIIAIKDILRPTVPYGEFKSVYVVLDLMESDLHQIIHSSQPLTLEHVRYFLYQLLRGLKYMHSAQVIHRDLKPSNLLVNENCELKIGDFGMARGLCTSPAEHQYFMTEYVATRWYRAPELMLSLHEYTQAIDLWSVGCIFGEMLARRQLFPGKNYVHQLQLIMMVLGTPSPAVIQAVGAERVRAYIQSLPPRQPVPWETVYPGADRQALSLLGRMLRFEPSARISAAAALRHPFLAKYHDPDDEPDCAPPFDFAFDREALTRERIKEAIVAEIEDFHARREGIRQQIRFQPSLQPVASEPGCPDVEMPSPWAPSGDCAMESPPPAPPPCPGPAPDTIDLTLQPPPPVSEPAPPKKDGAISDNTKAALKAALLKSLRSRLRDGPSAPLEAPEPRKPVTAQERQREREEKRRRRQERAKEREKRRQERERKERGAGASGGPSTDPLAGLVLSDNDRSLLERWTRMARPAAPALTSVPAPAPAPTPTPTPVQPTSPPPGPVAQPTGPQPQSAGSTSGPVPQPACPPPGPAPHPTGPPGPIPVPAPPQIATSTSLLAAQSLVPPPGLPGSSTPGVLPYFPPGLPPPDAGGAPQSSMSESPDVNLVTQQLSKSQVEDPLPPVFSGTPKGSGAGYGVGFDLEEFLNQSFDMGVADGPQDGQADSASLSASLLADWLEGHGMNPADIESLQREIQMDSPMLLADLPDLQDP

Take `COc1ccc2ccc(=O)oc2c1CC=C(C)C`: the inhibition in experiment [1] is 9.51% (inactive). In addition, the compound was called inactive in experiment [2] and in experiment [3]. Moreover, the fold change was 0.94 (inactive) in [4] (setting [24]) and 0.78 in experiment [4] (setting [25]). The results for the cell count in experiment [4] (setting [26]) and in experiment [4] (setting [27]) were 8510 and 9050, respectively. In addition, the z-score in experiment [5] (setting [28]) is -0.211 (inactive); in experiment [5] (setting [29]) it was -1.1. Also, in [6], the luciferase signal is 36 AU (inactive).
In the case of `C[C@]12CC[C@H]3C(=CCc4cc(O)ccc43)[C@@H]1CCC2=O`, in [7], the fluorescence slope change was 51.2% (active). Also, the survival in experiment [8] was 2.75 (inactive). Besides, in experiment [9], the parasite load remaining was 125% (inactive). Also, the viability in [9] worked out at 97.4%. Also, the inhibition in experiment [1] was 9.47% (inactive). Also, the fold change in [4] (setting [24]) was 0.908 (inactive); in experiment [4] (setting [25]), 1.13. For the same compound, the results for the cell count in experiment [4] (setting [26]) and in [4] (setting [27]) were 7380 and 8130, respectively. In addition, the z-score in experiment [5] (setting [28]) was 0.735 (inactive); in [5] (setting [29]), 0.488. Also, the remaining NAD in experiment [10] was 10 nM (inactive). Besides, the luciferase signal in [6] is 84 AU (inactive).
For the compound `CC(=O)O[C@H]1C(=O)[C@@]2(C)[C@H]([C@H](OC(=O)c3ccccc3)[C@]3(O)C[C@H](OC(=O)[C@H](O)[C@@H](NC(=O)c4ccccc4)c4ccccc4)C(C)=C1C3(C)C)[C@]1(OC(C)=O)CO[C@@H]1C[C@@H]2O`, the parasite load remaining in experiment [9] was 52.9% (inactive) and 35% (inactive). In addition, the viability in experiment [9] is 43.2% and 79%. Also, the inhibition in experiment [1] was 17.9% (inactive). Further, the fold change in experiment [4] (setting [24]) was 0.873 (inactive) and 1.02 (inactive); in experiment [4] (setting [25]), 1.16 and 1.19. Besides, the cell count in [4] (setting [26]) is 1550 and 2180; in experiment [4] (setting [27]), 1780 and 2140. The z-score in experiment [5] (setting [28]) was -1.19 (inactive) and -2.08 (inactive); in experiment [5] (setting [29]) it was 0.25 and 0.578; in experiment [11], -0.295 (inactive). Also, in experiment [10], the remaining NAD was 10 nM (inactive). Moreover, in experiment [6], the luciferase signal is 36 AU (inactive).
On to `C[C@@H]1C(=O)O[C@H]2C[C@@]34[C@H]5C[C@@H](C(C)(C)C)[C@]36[C@@H](OC(=O)[C@@H]6O)O[C@@]4(C(=O)O5)[C@]21O`, for which the parasite load remaining in experiment [9] is 48.8% (inactive). In addition, the viability in experiment [9] is 110%. Moreover, the inhibition in experiment [1] is 0.379% (inactive). In addition, the fold change in [4] (setting [24]) was 0.95 (inactive); in experiment [4] (setting [25]), 1.75. The cell count in experiment [4] (setting [26]) is 10300; in [4] (setting [27]), 10800. For the same compound, the z-score was 0.0275 (inactive) in [5] (setting [28]), -1.08 in experiment [5] (setting [29]) and 0.435 (inactive) in [11].
Consider `N[C@@H](Cc1c[nH]c2ccccc12)C(=O)O`, for which the inhibition is 8.74% in experiment [12], 2% (inactive) in experiment [21] and 3.98% (inactive) in experiment [1]. In experiment [13], the score was found to be 1.61. Besides, the rescue above control in experiment [14] is -5.37. Besides, in experiment [15], the cytochrome c release ratio was determined as 0.96. Also, in [16], the inhibition of aggregation amounted to 63.4%. Also, in experiment [17], the glutamate uptake change was -7.55%. The same compound had an inclusion score in [18] of 2. In addition, in experiment [19], the aggregation suppression score is 1.04. The period change in experiment [20] is 0.11 h (inactive). For the same compound, the fluorescence ratio (interference) in [22] was 1 (inactive). Besides, the fold change in experiment [4] (setting [24]) is 0.995 (inactive); in experiment [4] (setting [25]), 0.835. Further, the values for the cell count in experiment [4] (setting [26]) and in experiment [4] (setting [27]) were 9660 and 9710, respectively. In [23], the compound was classed as inactive. Besides, the remaining NAD in experiment [10] was 10 nM (inactive). For the same compound, the luciferase signal in experiment [6] is 136 AU (inactive). Moreover, the z-score in experiment [11] was 0.315 (inactive).
With `Oc1cc2c(cc1O)[C@@H]1c3ccc(O)c(O)c3OC[C@]1(O)C2`, the inhibition in experiment [1] was 1.84% (inactive). Besides, the fold change was 0.884 (inactive) in [4] (setting [24]) and 0.956 in [4] (setting [25]). In addition, the cell count in experiment [4] (setting [26]) was found to be 9250; in experiment [4] (setting [27]), 10500. In addition, the z-score in experiment [5] (setting [28]) is -0.379 (inactive); in [5] (setting [29]), 0.131. Further, the luciferase signal in experiment [6] was 28 AU (inactive).
`CC(=O)N[C@@H](Cc1ccccc1)C(=O)O`: the inhibition in experiment [1] was -1.76% (inactive). The fold change in experiment [4] (setting [24]) was 0.922 (inactive); in [4] (setting [25]), 1.14. The cell count in [4] (setting [26]) amounted to 8280; in [4] (setting [27]), 8980.
